In the supplement of paper PMC6555819:

What was measured:
Test in all cases: PBM binding z-score (relative to random genomic background probes); higher = stronger binding; sequences stand for … in GC…GCGATTGACAGCGTAGAATGAAGG
[1] = system: RARb homodimer (NR concentration 270 nM)
Procedure, shortened: (§1)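 Each nuclear receptor dimer, without ligand, was incubated for 1 h on custom Agilent 4×180K protein-binding microarrays. Binding was detected with antibodies against each partner (one per run), and scanned fluorescence was regression-normalized. The binding z-scores are referenced to random human genomic background probes.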

[2] = system: RARg:RXRa (NR concentration 270 nM, RXRa partner concentration 90 nM)
Procedure, shortened: as §1

[3] = system: RARg homodimer (NR concentration 270 nM)
Procedure, shortened: as §1

[4] = system: RXRa DBDmut IVT, anti-RXR (DBD mutation: RXRa K156A/R161A, NR concentration 90 nM)
Procedure, shortened: as §1

[5] = system: RXRa homodimer (NR concentration 180 nM)
Procedure, shortened: as §1

[6] = system: THRa:RXRa (NR concentration 90 nM, RXRa partner concentration 90 nM)
Procedure, shortened: as §1

[7] = system: THRa homodimer (NR concentration 90 nM)
Procedure, shortened: as §1

[8] = system: VDR:RXRa (NR concentration 270 nM, RXRa partner concentration 90 nM)
Procedure, shortened: as §1

[9] = system: VDR homodimer (NR concentration 270 nM)
Procedure, shortened: as §1

Sequence	PBM binding z-score [1]	PBM binding z-score [2]	PBM binding z-score [3]	PBM binding z-score [4]	PBM binding z-score [5]	PBM binding z-score [6]	PBM binding z-score [7]	PBM binding z-score [8]	PBM binding z-score [9]
GCTATTATTTGAAAGGGCAACCGAATGATTCTCG	2.11	1.12	1.27	0.947	1.03	0.568	0.3	0.646	0.995
CCTAGTTGGTCAAGGTCATACACGCTATAGGTAC	4.18	4.12	4.33	2.53	4.46	4.03	3.75	4.33	4.48
TTTTGTAGATCAAAGGTTAAGAAAGCCGAAGCCT	1.49	1.74	0.912	-0.536	3.39	1.3	-0.617	1.41	-0.0263
ACTATTAGTTTACTTAGGGCAACCGATACGACGC	0.74	0.56	1.01	1.17	0.51	1.66	0.312	0.639	0.435
AGAATCAGGTTAAGATCAGGGAAACAGAATACAT	0.909	0.705	0.926	0.172	0.786	1.45	0.772	0.3	0.415
CCTTCTGGGCCAAAAAGGTCATTGATGCCGATAA	4.2	4.63	4.26	1.29	4.8	2.87	0.411	4.86	2.86
CGTCCAAGGTCATAGGAGATCAGTGAAGACAGAT	3.65	5.88	6.14	4.11	6.2	3.82	2.46	4.3	3.14
GCTCGGAGGACAAGGTCAGATCTTTGTCCGTAGA	3.06	3.19	3.28	0.628	2.46	3.17	1.58	1.61	0.872
AGAACGAGGGTACGCTGAGTTGATAGCAGAGTAG	-0.336	0.424	0.303	0.994	0.16	0.2	-0.484	1.15	2.14
CAAACTAGGTCACAGGTCAAAGTCGAGCCAACCA	4.27	5.97	5.55	2.31	6.18	3.97	2.07	4.33	2.12
AGAATGAGGTTAAGATCAGGGAGACAGAATACAT	1.15	1.94	1.5	1.06	2.49	2.55	0.979	1.24	0.818
CCTACTGGGCCATTCAGAGGTCAGTGATCATATG	3.78	4	2.75	0.291	2.29	2.18	0.651	1.59	1.13
TCTCGGAGGACGCGAAGGTCAGAGCTTTCCAGAG	3.03	2.26	2.1	0.401	1.67	1.84	0.0235	1.23	0.488
ATATGTGGGTTAGCTGGGGTCATTCAGACTAGGC	3.54	3.97	2.93	2.16	5.59	5	3.84	5.99	5.73
AGAACGAGGGAAATGAGTTGATAGCACGGGTGGC	-0.754	-0.0436	0.0126	-0.228	-0.0737	-0.188	-0.839	0.62	0.141
CGAACTAGGTCAAGGACTGTGAATCTCCGCACGC	2.85	3.76	4.41	1.33	2.35	2.52	1.03	1.17	0.0818
GCATATAGGTAATACAAGGTGAATGTCCGATTGT	0.685	0.413	0.66	0.0909	0.689	4.18	0.928	0.106	-0.178
TCGAGTAGGTTAGTCGGGGCATTCGGCCAACATA	0.848	-0.0623	0.0417	-0.081	-0.218	0.974	-0.521	2.15	0.124
ACTAGCAGGCCAAGGGTAACTCAAGATTAGTCCG	0.76	0.469	0.734	-0.0114	0.59	0.54	-0.321	-0.166	-0.349
CCTATTAGTTGACCTTAAGGGCAACCGAAGCTCG	4.16	4.56	3.45	1.41	4.9	4.36	5.34	3.66	2.12
GCGACTAGGGCAAAGCAGGTTACCATAAGGTTGG	0.924	0.573	1.01	-0.427	0.44	2.98	0.052	-0.209	-0.405
GGCACGAGGGCAAGTTGATAGCAGAGTTTGATGG	1.6	1.91	2.12	2.06	1.17	1.23	0.0135	0.599	1.58
CCTATTAGTTGACCATAAGGGCAACCAAAGCTCG	2.24	1.55	1.14	0.788	0.828	2.02	1.47	0.939	0.747
CGTCCATGGTCAGCAGGTCAGTGAAAGCGACGTG	2.46	1.81	2.05	-0.144	0.937	0.887	-0.0849	0.0484	-0.456
ACTACAGGGTCATCGTAGGCCAGAGTACGCACAG	3.45	5.52	5.09	3.26	5.9	4.64	1.27	5.05	3.36
GAGACAGGGTCAAGGCCAGAGTACGCGTATTGAT	3.45	5.32	5.34	1.95	6.25	3.52	1.06	4.4	1.98

Sequence	PBM binding z-score [1]	PBM binding z-score [2]	PBM binding z-score [3]	PBM binding z-score [4]	PBM binding z-score [5]	PBM binding z-score [6]	PBM binding z-score [7]	PBM binding z-score [8]	PBM binding z-score [9]
TCTTGTAGATCAATAGATGTTAAGAAAGTGCGCT	-0.256	0.00708	0.206	0.767	0.395	-0.118	-0.769	0.468	-0.147
TAGAGTAGGTTACCAATGGGGCATTCAGCTTTCT	1.09	1.76	1.12	0.201	0.73	0.389	-0.222	0.34	-0.0971
CCTAGTGGGCCACGAAAGGTCATTGATTCAGTGA	4.68	4.71	4.64	0.0516	5.09	3.82	0.453		1.99
CCTTACCGGTCACGAGGTTATAGCACGACGAGCG	3.08	4.01	3.68	0.188	2.62	2.37	1.43	2.17	1.34
GTACCAAGGTGAATAGGTCATTGATGAGTAGGCG	3.98	4.79	3.34	-0.0633	3.5	2.82	0.757	2.24	0.849
TCTTGTAGATCAATAGAGGTTAAGCAAGTGCGCT	1.25	0.719	0.343	0.564	1.32	2.68	-0.555	2.4	0.376
TCTAGTTGGTAAAAGGTCACACACTCGAAATGCG	5.28	6.21	5.8	2.17	6.64	4.08	2.3	4.89	2.75
CCTAACAGGCCAGGGTCACTCAAGCATTTCGCTT	2.8	3.17	2.48	0.743	3.37	3.01	1.15	2.86	1.44
TAGCCTAGGTCATGCGGGCCCGTATAGTGTCGGC	2.9	3.77	4.19	0.324	3.06	3.06	1.33	1.97	0.149
CTCGATAGGTCGGTTGAGGTGAGTATACGGATAA	1.02	0.724	1.15	-0.0462	0.554	4.73	1.19		0.0696
CTCGAAAGGTCGTGCTCAGGGGAGTATACCAAAC	2.53	4.03	3.44	2.02	4	2.77	0.415	3.14	1.13
TTACTAAGGTGAGCTGAGGTCGTTGATCCAACTC	1.96	1.39	1.38	0.464	1.52	4.79	2.51	4.42	2.32
CCTACTGAGCCACGAAAGGTCATTGATTCAGTGA	4.59	4.56	4.22	1.03	5.47	3.41	1.23	3.97	2.9
TCATATAGGTAAACAAGTGAAAGTCCGTAAGTTA	0.321	0.396	0.548	1.76	1.12	0.265	0.0631	1.09	0.508
TCGAGTAGGTTAGCGGCATTCAGAATGGCGTCGA	-0.725	-0.482	-0.458	-0.267	0.000996	-0.647	-0.985	-0.635	-0.691
TAGCCTGGGTCAGATCGGGCCAGTATACGCTATA	1.61	2.42	2.86	-1.34	1.46	4.11	-0.483	0.452	-1.02
GCAGATAGGTGAAACGCAGGTAACTCAGGGTGGC	0.000492	0.873	0.288	-0.635	0.592	1.32	-0.559	-0.534	-0.593
GCTCGGAGGACAAGGTCAAAGCTTTGTCCGTAGA	3.35	4.56	4.54	1.32	4.4	3.57	2.09	3.38	2.02
ATAGGTAGGTTAAGGGTCATTCAGGTTGGTTCGC	4.42	5.12	3.74	2	6.15	3.71	2.58	5.65	4.7
ATCGAAAGGTCGTAGGTGAGTATACCCACCCGAA	2.79	4.48	3.9	1.21	5.28	2.5	0.0179	3.47	1.21
TGAATGAGGTTGTAAGATCAGGGAACGTTGCAAA	-0.435	-0.0347	0.0621	-0.583	0.396	0.192	-0.364	-0.0386	-0.21
GCTAGTTGGTCAATAAAAGGTCACACACCGGTCG	5.51	6.07	5.18	0.854	5.51	3.66	1.83	4.16	2.11
ACTATTAGTTGACTTAGGGCAATCGATACGACGC	0.586	0.781	0.924	0.592	0.921	1.31	0.18	0.462	0.448
CCTAGTTGGTCAAGGTCACACACGCTATAGGTAC	4.21	4.84	4.85	2.36	5	4.11	4.42	4.26	4.32
AGTCAAAGTGCAGGACGAGGTAACGTAAAGCACG	0.382	0.878	1.15	-0.269	0.45	2.23	0.449	-0.0485	0.0328
CTACCAAGGTGAACAAGGTTGTTGATTACTATTC	1.02	0.783	0.877	0.73	0.747	2.05	0.944	4.05	0.267
